Assay outcomes as filed in PubChem BioAssay.
Only a selection was taken, and hits are over-represented in it overall.
Shiga inhibitor: A qHTS for Small Molecule Inhibitors of Shiga Toxin; Vero cells, Shiga toxin protein synthesis inhibition reporter; AID 2315, 2010; inhibition, % at 38.7 µM; hit rate 9.2% among 290,000; in the data active = inhibition mostly above about 28%, no sharp cut-off; inactive = mostly below about 43%
Giardia FBPA inh: qHTS Assay for Inhibitors of Fructose-1,6-bisphosphate Aldolase from Giardia Lamblia; A8B2U2; purified Giardia FBPA; Potency, µM (series often up to 59.6 µM), usual class: inhibitors; hit rate 0.71% among 290,000; note: nearly all actives have a fitted effect of over 55% in size
Target sequence (A8B2U2 whole entry, looked up): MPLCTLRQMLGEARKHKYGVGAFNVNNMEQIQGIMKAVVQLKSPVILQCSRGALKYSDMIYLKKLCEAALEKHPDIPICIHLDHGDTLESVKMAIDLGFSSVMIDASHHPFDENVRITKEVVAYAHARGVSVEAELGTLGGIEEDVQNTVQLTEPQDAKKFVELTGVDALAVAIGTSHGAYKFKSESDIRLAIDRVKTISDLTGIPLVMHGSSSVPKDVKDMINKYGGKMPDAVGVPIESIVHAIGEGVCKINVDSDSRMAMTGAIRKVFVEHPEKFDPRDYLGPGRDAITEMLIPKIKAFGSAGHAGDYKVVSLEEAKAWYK
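Giardia FBPA (40 nM reagent) was preincubated 10 min at RT with compound (up to 57.5 uM final), then substrate plus GAPDH/TPI/NAD/arsenate coupling system with diaphorase/resazurin was added; resorufin fluorescence (525/598 nm) was read after 20 min.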
TbPYK inhibitor: qHTS of Trypanosoma Brucei Inhibitors; pyruvate kinase (Trypanosoma brucei), Q57TT1; Potency, µM (top dose mostly 76.8 µM), usual class: inhibitors; hit rate 0.12% among 410,000; TbPYK enzyme, Kinase-Glo Plus ATP luminescence, 45 min; note: nearly all actives have a fitted effect of over 50% in size
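Assay buffer: 50 mM TEA pH 7.2, 100 mM KCl, 10 mM MgCl2, 0.05% BSA, 0.01% Tween-20. Pyruvate kinase from T. brucei plus substrate met compound, then ADP (130 uM final). Luminescence was read post 45 min RT.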
RE007 growth inh: qHTS Assay for Inhibitors of the HIV-1 protein Vpr | S. pombe RE007 Vpr strain, BacTiter-Glo ATP luminescence, 24 h | Potency, µM (doses to about 92.2 µM), usual class: inhibitors | hit rate 0.21% among 360,000; active = well fitted falling curve with a large enough effect; inconclusive = small, poorly fitted or top-dose-only effect; inactive = no such curve, though single readings can be large or run the other way; note: nearly all actives have a fitted effect of over 50% in size
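Fission yeast RE007 carrying one integrated HIV-1 vpr copy, seeded at OD 0.01 in PMG+AL medium with 23 nL pinned compound. Grown 24 h at 30 degrees; viability read by BacTiter-Glo luminescence after 5 min.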
Cycloheximide cs: Cycloheximide Counterscreen for Small Molecule Inhibitors of Shiga Toxin. hit rate 12% among 300,000. max response, %. cell reporter, cycloheximide protein synthesis inhibition counterscreen; in the data active = max response mostly above about 13%, no sharp cut-off; inactive = mostly below about 14%; note: read at 38.3 µM for the half of the compounds with a filed dose
LmPK inhibitor: qHTS Assay for Inhibitors of Leishmania Mexicana Pyruvate Kinase (LmPK); purified LmPK, Kinase-Glo ATP luminescence, 1 h; hit rate 0.37% among 290,000; AID 1721, 2009; Potency, µM (doses to about 57.5 µM), hits mostly inhibitors
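qHTS format; LmPK 0.1 nM; substrates PEP 0.5 mM and ADP 0.1 mM. One-hour room-temperature incubation, then coupled luciferase luminescence; 0.5 nM enzyme wells mark activation.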
A number is an active result; - = inactive; ? = inconclusive; . = no result given; [ ] = dose if it differs, or a comment. Unless noted, calls come from the whole dose curve; as a rule, active = well fitted curve in the direction sought with a large enough effect; inconclusive = small, poorly fitted or top-dose-only effect, or another doubt; inactive = no such curve, though single readings can be large; an effect the other way counts as inactive or inconclusive.

SMILES | Shiga inhibitor | Giardia FBPA inh | TbPYK inhibitor | RE007 growth inh | Cycloheximide cs | LmPK inhibitor
COc1ccccc1CNc1ncnc2ccc(-c3ccccc3OC)cc12 | . | - | . | . | . | .
Cc1ccc2c(CC(=O)Nc3cccc(S(=O)(=O)N4CCOCC4)c3)coc2c1 | - | - | - | - | - | -
CCOc1ccc(OCc2ccc(C(=O)N3CCCCC3)o2)cc1 | 40 | . | - | - | 23 | -
CC(=O)Nc1ccc(OC(=O)c2ccco2)cc1 | - | - | - | - | - | -
COc1ccc(NS(=O)(=O)c2ccc(NC(=S)NC(=O)/C=C/c3ccccc3)cc2)nn1 | - | - | - | - | - | -
CCOC(=O)c1ccc(NC2=CC(c3ccc(F)cc3)N(c3ccc(C(=O)OCC)cc3)C2=O)cc1 (centres undefined) | . | . | - | . | . | .
CCOC(=O)CNC(=O)c1sc(NC(=O)c2cccc(F)c2)nc1C | 66 | - | - | - | 26 | -
Cc1ccc(/C=C2/C(=O)C3(C)CCC2C3(C)C)cc1 (centres undefined) | . | . | - | . | . | .
CCCCN1CCc2c([nH]c3ccccc23)C1=O | 95 | - | - | - | 35 | -
Cc1nn2cc(-c3ccc(N)cc3)nc2s1 | 69.3 | - | - | - | 34.8 | -
Cc1ccsc1/C=C(\CC(=O)O)c1nc2ccccc2o1 | 50.8 | . | - | - | 22.0 | -
C=CCNc1ncnc2c1cnn2-c1ccc(C)cc1C | 67 | - | - | - | 25 | -
CCCC/C=C1\CCc2c([nH]c3ccccc23)C1=O | 57 | - | - | - | 32 | -
COc1cccc(CNC(=O)C2CCC(CNS(=O)(=O)c3ccc4c(c3)CCCC(=O)N4)CC2)c1 (centres undefined) | . | . | - | . | . | .
COc1ccc(NC(=O)OC(CN2CCCCC2)C(F)(F)F)cc1 (centres undefined) | - | - | - | - | 21 | -
CCc1ccc(NC(=O)c2cccc(C(=O)Nc3ccc(CC)cc3)n2)cc1 | - | - | - | - | - | -
Cc1nn(CC(=O)OCC(=O)Nc2ccccc2[N+](=O)[O-])c(C)c1[N+](=O)[O-] | - | - | - | - | - | -
COc1ccccc1NC(=O)c1cc2cc(Br)ccc2cc1O | 85 | ? | - | - | 24 | -
CC/C(=N\N=C(/CC)c1ccccc1N)c1ccccc1N | . | . | - | - | . | .
O=C(/C=C/c1cc(Br)ccc1O)c1ccco1 | - | - | - | ? | - | -
Cc1ccc(C(=O)NNC(=O)c2ccncc2)cc1[N+](=O)[O-] | . | . | - | - | . | .
O=C(NCCc1ccc([N+](=O)[O-])cc1)c1ccccc1 | 61.1 | - | - | - | 28.5 | -
Cn1cccc1C(=O)/C(C#N)=C/c1ccc(F)cc1 | - | - | - | - | 19 | -
CC(=O)OC[C@@H]1O[C@H](C/C=N\O[C@@H](C)c2cn([C@H](CO)Cc3ccccc3)nn2)C=C[C@@H]1OC(C)=O | . | -[12.9 µM] | . | . | . | .
Nc1nonc1-n1nnc(C(=O)N/N=C/c2ccc(O)cc2)c1COc1ccc(F)cc1 | - | - | - | - | - | -
SMILES | Shiga inhibitor | Giardia FBPA inh | TbPYK inhibitor | RE007 growth inh | Cycloheximide cs | LmPK inhibitor
O=C(Nc1ccc2c(c1)OCO2)C1CCCN1C(=O)Nc1cccc(F)c1 (centres undefined) | - | - | - | - | - | -
Nc1ccc(-c2nnc(-c3ccc(N)cc3)o2)cc1 | 72.6 | - | - | - | 48.4 | -
CCOC(=O)c1c(NC(=O)CN2CCN(C(=O)c3ccco3)CC2)sc(C)c1C | - | . | - | - | - | -
Cc1csc(NC(=O)Cc2ccc(F)cc2)n1 | 76.6 | - | - | - | 34.0 | -
N=C1/C(=C\c2coc3ccccc3c2=O)C(=O)N=C2SC(c3ccncc3)=NN12 | - | - | - | 14µM | - | -
Cc1cc(OCCCC(=O)NNC(=O)c2ccncc2)ccc1Cl | - | . | - | - | - | -
O=C(CSc1nccn1Cc1ccc(F)cc1)NCc1ccco1 | . | . | - | . | . | .
NS(=O)(=O)c1ccc(CCNC(=O)c2ccc3nccnc3c2)cc1 | . | . | - | - | . | .
O=C(Cc1ccc(S(=O)(=O)N2CCCC2)s1)Nc1nc2c(s1)CCCC2 | 46.0 | - | - | - | 28.2 | -
